Compounds with a hit are over-represented: about 7.5% of the library has one in this group of screens.
NPC1 prom act: activators of NPC1 promoter | 320,000 compounds, 2.4% hits | Potency, µM (titrated, usually from 9.22 µM), without a hit: top-dose activation, most hits filed as activators | Huh7 NPC1 promoter luciferase reporter, 24 h; further: % of control where 0% means no effect; nearly all actives have a fitted effect of over 60% in size
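Luminescence from an NPC1 promoter-driven luciferase reporter in stably transfected Huh7 cells was measured after 24 h compound treatment at 37 °C, followed by 10 min ambient incubation with luciferase detection reagent.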
FLuc counter: inhibits or activates purified firefly luciferase, miR-21 counter-screen; purified FLuc, Km substrates, luminescence inhibition; Potency, µM (highest dose often 57.5 µM), inactives show top-dose activity change, negative = inhibition, usual class: inhibitors; 360,000 compounds, 6.9% hits; AID 588342;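 further: plate controls were vehicle for no effect and reference inhibitor for full effect; nearly all actives have a fitted effect of over 55% in size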
Target sequence (P08659 whole entry, looked up): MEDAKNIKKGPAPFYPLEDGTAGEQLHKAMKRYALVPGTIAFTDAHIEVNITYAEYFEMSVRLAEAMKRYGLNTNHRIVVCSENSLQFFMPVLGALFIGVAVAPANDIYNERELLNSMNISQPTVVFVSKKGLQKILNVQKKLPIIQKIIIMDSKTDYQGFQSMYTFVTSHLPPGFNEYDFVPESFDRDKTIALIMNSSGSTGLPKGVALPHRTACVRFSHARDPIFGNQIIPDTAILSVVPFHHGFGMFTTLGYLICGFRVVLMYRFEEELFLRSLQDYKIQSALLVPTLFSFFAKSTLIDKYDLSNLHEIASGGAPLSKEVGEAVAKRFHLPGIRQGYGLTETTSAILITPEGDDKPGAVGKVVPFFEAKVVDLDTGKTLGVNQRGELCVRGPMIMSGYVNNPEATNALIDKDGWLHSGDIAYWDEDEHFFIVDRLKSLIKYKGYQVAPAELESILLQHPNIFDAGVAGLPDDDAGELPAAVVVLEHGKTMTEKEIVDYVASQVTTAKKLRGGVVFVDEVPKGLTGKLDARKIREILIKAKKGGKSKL
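Biochemical qHTS of compounds, final roughly 60 µM downward over six points, against 10 nM purified firefly luciferase using Km concentrations of substrates (10 uM D-luciferin, 10 uM ATP) in Tris acetate pH 7.5 buffer; luminescence output.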
SMN2 splice enh: increases expression of the SMN2 splice variant | HEK293 SMN2-luciferase splicing reporter, luminescence, 30-36 h | Potency, µM (series often up to 46.1 µM), without a hit: at the top dose activity change, positive = activation, hits mostly activators | 210,000 compounds, 2.8% hits; further: % of control where 0% means no effect; nearly all actives have a fitted effect of over 55% in size
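HEK293 cells carry an SMN2 […]–luciferase reporter in which exon 7 inclusion puts luciferase in frame. Cells were plated 10-12 h before compound addition, then incubated 30-36 h at 37C. ONE-Glo luminescence was read; sodium butyrate at 4.5 mM final served as control.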
Rab9 promoter act: activates the Rab9 promoter. Huh7 Rab9 promoter-luciferase reporter, luminescence, 24 h. Potency, µM (doses to about 9.22 µM), inactives show at the top dose activation, negative = inhibition, usual class: activators. 320,000 compounds, 2.8% hits; further: % of control where 0% means no effect; nearly all actives have a fitted effect of over 60% in size
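Steps: seed 1500 Huh7 Rab9-luc cells per well, rest 2 h at 37 °C; add compound in DMSO; incubate 24 h; add luciferase reagent, 10 min ambient; read luminescence.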
ELG1 genotox: induces genotoxicity in HEK293T cells with luciferase-tagged ELG1; AID 504466; 330,000 compounds, 1.3% hits; HEK293T ELG1-luciferase reporter, luminescence, 16 h; Potency, µM (top dose mostly 46 µM), for inactives: at the highest dose activity change, positive = activation, hits mostly activators; further: % of control where 0% means no effect; nearly all actives have a fitted effect of over 60% in size
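Luminescence read-out: rising ELG1-luciferase signal, reflecting elevated ELG1 protein under genetic stress, flags genotoxic compounds. Cells were treated for 16 hr at 37 °C before ONE-Glo detection.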
The depositor's hits bear a star; ? = inconclusive; . = no result shown; [ ] = remark or other dose. The call rests on the fitted dose curve; in most records, active means well fitted curve in the direction sought with a large enough effect; inconclusive means small, poorly fitted or top-dose-only effect, or another doubt; inactive means no such curve, though single readings can be large; an effect the other way counts as inactive or inconclusive. Potency means the concentration at half of the fitted maximal effect.

SMILES | NPC1 prom act | FLuc counter | SMN2 splice enh | Rab9 promoter act | ELG1 genotox
Cc1cc(C(=O)CSc2nncn2C)c(C)n1-c1ccccc1 | 2µM* | 8.5µM* | 11µM* | 0.45µM* | -4%
CCNC(=S)N/N=C/c1ccc(OCC(=O)Nc2ccc(OC)cc2)c(OC)c1 | -1% | 6% | -13% | -2% | -3%
O=C(NC(=S)Nc1ccc(NC(=O)c2ccccc2)cc1)c1ccc(F)cc1 | 20% | 1% | . | 2% | 10%
COc1cc(/C=N/NC(=O)COc2ccc(-n3cnnn3)cc2)ccc1OCC(N)=O | -1% | -12% | . | -2% | 0%
COc1ccc(-c2cc(C(=O)NCC(C)C)no2)cc1 | 1.4µM* | 2.4µM* | 11µM* | 0.71µM* | 2.6µM*
NC(=O)c1ccc(F)cc1 | 1% | 1% | -1% | -4% | 2%
O=C(Nc1cccc(NC(=O)c2ccco2)c1)c1ccc2c(c1)OCO2 | 3% | 15µM* | 3% | -5% | 0%
CC(C)(C)c1ccc(-c2nnc(NC(=O)c3ccccc3)s2)cc1 | ? | 1.7µM* | 2% | ? | 3%
CC(C)/C=C1\CCc2c([nH]c3ccccc23)C1=O | 12% | ? | . | ? | -14%
COC(=O)c1cc(-c2ccc(OC)cc2)nc2nc(SC)[nH]c(=O)c12 | -5% | 5.4µM* | . | -1% | 1%
CCOC(=O)c1cnc2scnn2c1=O | 5% | 0% | 11% | -3% | -8%
CC1=C(/C=C\C(=O)O)C(C)(C)CCC1 | . | . | -3%[9.22 µM] | . | .
CN(C)CCCNc1oc(-c2cccc(Cl)c2)nc1C#N | -3% | -5% | 26% | -3% | 11%
CC(=O)C(=Cc1cc(C)n(-c2ccccc2)c1C)C(C)=O | -9% | 19µM* | 17% | 2% | -1%
O=C(OCc1ccc(COC(=O)c2ccccn2)cc1)c1ccccn1 | -2% | 4%[2.3 µM] | 0% | -5% | 1%
Cn1cc(Cl)c(C(=O)N/N=C/c2ccc(OS(=O)(=O)c3ccccc3)cc2)n1 | 4% | 24µM* | -3% | 0% | -9%
O=C1/C(=C\c2ccc(O)c(O)c2)N=C2CCCCCN12 | -6% | 19µM* | . | -2% | ?
CSc1ccc(C2c3[nH]c4ccccc4c3CCN2C(=O)c2ccnn2C)cc1 (stereo not given) | 11% | 11µM* | . | 3.5µM* | 16%
Cc1cnn(C(=S)NCCc2ccccc2)c1 | ? | 19µM* | ? | ? | 15µM*
CCN1CCN(Cc2c(O)ccc3c(C)c(-c4ccc(OC)cc4)c(=O)oc23)CC1 | . | -5% | . | . | .
CCOC(=O)c1sc(NC(=O)c2ccco2)c(C#N)c1C | 0% | 13µM* | -3% | -2% | -2%
CCN1CCN(c2nc(N)c([N+](=O)[O-])c(Nc3ccc(C)c(C)c3)n2)CC1 | -3% | -1% | -14% | 1% | 1%
Cc1cc(C)n2nc(SCc3nnc(SCc4ccccc4C)s3)nc2n1 | 0% | ? | -23% | -2% | -6%
O=C(Nc1ccc2c(c1)OCCO2)c1cc2sccc2n1Cc1ccccc1 | 24% | 21µM* | 10% | ? | -1%
COc1cc(OC)cc(C(=O)Nc2cccc(-c3ccc(N4CCOCC4)nn3)c2)c1 | ? | 1.5µM* | . | ? | ?
SMILES | NPC1 prom act | FLuc counter | SMN2 splice enh | Rab9 promoter act | ELG1 genotox
CCCN(CCC)CCCNC(=O)C1CCC(CNS(=O)(=O)c2ccc(NC(C)=O)cc2)CC1 (stereo not given) | . | 0% | . | . | .
CCc1cc2c(-c3ccccc3)cc(=O)oc2cc1OC(C)C(C)=O (stereo not given) | -3% | 0% | . | -1% | 3%
Cc1ccccc1C(=O)NNC(=O)CSc1nc(-c2ccccc2)cc(=O)[nH]1 | 11% | 11µM* | 5% | 20% | 6%
C=C1C(c2ccc(C)cc2)=CCc2cc(C)cc(C)c21 | . | . | 14µM* | . | .
COc1ccc(NC(=O)c2ccccc2Oc2ccccc2)cc1 | 3% | -10% | . | 1% | 5%
O=C1OC2(c3cc(Br)c(O)c(Br)c3Oc3c2cc(Br)c(O)c3Br)c2c(Cl)c(Cl)c(Cl)c(Cl)c21 | . | . | -17% | . | .
c1coc(CNc2nc(-c3cccs3)cs2)c1 | ? | 24µM* | ? | ? | 6%
N/C(=N\OC(=O)c1ccc(F)cc1)c1ccccc1 | ? | 0.17µM* | 5% | ? | ?
COc1nc2ccccc2cc1-c1noc(-c2cccnc2)n1 | 9% | 1% | -7% | 2% | -4%
COc1ccc(-c2nn(-c3ccccc3)cc2/C=C(\CC(=O)O)c2nc3ccccc3s2)cc1OC | 3% | 9.5µM* | -5% | -1% | 2%
CN(C)S(=O)(=O)c1cccc(NC(=S)NC(=O)c2ccco2)c1 | ? | ? | . | 3.5µM* | 11%
COCC(=O)Nc1nnc(-c2ccc(C(C)(C)C)cc2)s1 | 1.1µM* | 1.9µM* | 8.9µM* | 0.56µM* | 3.7µM*
N#CCCn1c(=O)c(-c2cc(F)cc(F)c2)nc2cnc(OCc3ccccc3)nc21 | . | . | -19% | . | .
O=C1CCc2cc(S(=O)(=O)Nc3ccc(F)cc3)cc3c2N1CC3 | -1% | 0% | . | -4% | ?
CCOC(=O)C1(Cc2cccc(Cl)c2)CCCN(C(=O)CCOC)C1 (stereo not given) | 4% | ? | . | 15% | 6%
COc1ccccc1C(C)NC(=O)c1ccc(NC(=O)CC2SC(N3CCCC3)=NC2=O)cc1 (stereo not given) | -3% | 7% | . | -5% | -2%
Cc1ccc(-c2ccc(SCC(=O)Nc3nonc3C)nn2)cc1 | ? | 12µM* | 6% | ? | ?
Cc1ccc(OCCOc2cccc3ccc(C)nc23)c([N+](=O)[O-])c1 | 6% | 21µM* | 18% | 2% | 0%
CS(=O)(=O)c1ccc(Cl)c(NC(=O)COC(=O)CNC(=O)c2cccs2)c1 | -3% | 4% | . | 3% | 12%
COc1ccccc1NC(=O)c1cc(-c2ccc(C)o2)nc2ccccc12 | -1% | 7.6µM* | . | 13% | -1%
Cc1ccc(Cl)cc1N1CCN(CCCNC(=O)c2ccc3nc(N4CCCCC4)sc3c2)CC1 | . | ? | 25% | . | .
CCOc1cc(/C=C2/SC(=S)N(C)C2=O)ccc1Oc1ccc([N+](=O)[O-])cc1[N+](=O)[O-] | -1% | 1% | -25% | 1% | 0%
O=C(Nc1nc(-c2cccs2)c(C(=O)C(F)(F)F)s1)c1ccco1 | -1% | ? | -5% | -13% | -10%
CCN1CCN(Cc2ccc(NC(=O)c3cc(NC(=O)c4cc(-c5ccc(OC)cc5)n[nH]4)cc(OC)c3)cc2C(F)(F)F)CC1 | -2% | 13µM* | . | -2% | 8%
CCN(CC)CCCNC(=O)Cn1c(-c2cccs2)cc2cc(Cl)ccc21 | . | 2% | . | . | .
Cc1nc2sccn2c(=O)c1CCN1CCC(=C(c2ccccc2)c2ccc(F)cc2)CC1 | -3%[46.1 µM] | 15% | -40% | -12%[46.1 µM] | 14%

Screening results (PubChem)
